Laboratory results taken from ChEMBL document CHEMBL1157539, “Thousands of chemical starting points for antimalarial lead identification” (Nature, 2010).

Key:
Assay type in all cases: functional
Plasmodium falciparum [1] = assay: GSK_TCMDC: Inhibition of Plasmodium falciparum 3D7 in whole red blood cells, using parasite LDH activity as an index of growth. Test compounds present at 2uM
Plasmodium falciparum [2] = assay: GSK_TCMDC: Inhibition of Plasmodium falciparum Dd2 in whole red blood cells, using parasite LDH activity as an index of growth. Test compounds present at 2uM
HepG2 = assay: GSK_TCMDC: Percent inhibition of human HepG2 cell line. Test compounds present at 10uM.

| Structure (SMILES) | Inhibition (Plasmodium falciparum [1]) [%] | Inhibition (Plasmodium falciparum [2]) [%] | Inhibition (HepG2) [%] |
| --- | --- | --- | --- |
| O=C(NC1c2ccccc2Oc2ccccc21)c1ccccc1O | 95 | 0 | 0 |
| Cn1c(NC(=O)CCCCCNC(=O)c2ccc(O)c(-c3ccc(Cl)c(Cl)c3)c2)nc2ccccc21 | 100 | 55 | 0 |
| CCc1cc(NC(=O)Nc2ccnc3ccccc23)ccc1OC.Cl | 85 | 24 | 0 |
| O=C(Nc1cccc(Cl)c1)N[C@H]1CCN(Cc2ccc(OCCCN3CCCCC3)cc2)C1 | 99 | 0 | 15 |
| CCN(CC)CCN1C(=O)c2oc3ccc(F)cc3c(=O)c2C1c1cccc(Cl)c1 (configuration not stated) | 99 | 93 | 0 |
| COc1cc(F)c2ncc(Cl)c(CCN3CCC(NCc4ccc5c(n4)NC(=O)CO5)CC3)c2c1.Cl | 89 | 19 | 20 |
| CN(CCc1ccccc1)c1ncc(-c2ccccc2CNCc2ccccc2O)cn1 | 99 | 94 | 10 |
| CNCc1ccc(-c2cccc(CNCc3ccc(-c4ccccc4)cc3)c2)c(C(=O)OC)c1.O=C(O)C(F)(F)F | 92 | 19 | 25 |
| Cc1sc2nc(CN3CCCC3)nc(-n3c(NCCO)nc4ccccc43)c2c1C | 96 | 11 | 19 |
| Cl.N[C@@H](CCNCc1ccc(-c2cccnc2)cc1)Cc1ccc(F)c(F)c1 | 98 | 57 | 45 |
| N=C(N)NC(=O)Nc1cc(F)c(Cl)c(Br)c1 | 100 | 50 | 0 |
| N#Cc1cccc(Nc2nccc(NCC(O)c3cccc(C(F)(F)F)c3)n2)c1 (configuration not stated) | 99 | 84 | 4 |
| CN(C)CCCN1C(=O)c2[nH]nc(-c3ccc(Cl)cc3O)c2C1c1ccc(Cl)cc1 (configuration not stated) | 99 | 15 | 57 |
| CCCCC1(NC(=O)[C@@H](Nc2ccc(C#N)c3ccccc23)C2CCCCC2)CCCCC1.O=C(O)C(F)(F)F | 91 | 84 | 8 |
| Cc1nc2c(c([O-])c1Cl)-c1ccc(Oc3cccc(C(F)(F)F)c3)cc1C2=O.[Na+] | 94 | 95 | 25 |
| CN1CCC[C@H]1COc1ccc(CN2CC[C@H](NC(=O)c3ccc(Cl)c(Cl)c3)C2)cc1Br.O=C(O)C(F)(F)F | 100 | 20 | 81 |
| COc1ccc(Cc2nc(/N=C(\N)Nc3ccccc3)ccc2OC)cc1 | 93 | 68 | 40 |
| CC(=O)Nc1ccc(CN(Cc2ccc(F)cc2)Cc2cccc(Oc3ccccc3)c2)cc1 | 88 | 82 | 0 |
| O=C(Nc1ccc(-c2nc3ccccc3[nH]2)cc1)c1ccc(N2CCCC2)c([N+](=O)[O-])c1 | 100 | 95 | 43 |
| CN1CCCN(c2ccnc3cc4c(cc23)N(C(=O)c2ccc(C(F)(F)F)cc2)CC4)CC1.Cl | 100 | 63 | 10 |
| Cc1cc(C(=O)NC2CCN(Cc3ccccc3)CC2)ccc1-c1nc2ccc(C(F)(F)F)cc2[nH]1 | 95 | 2 | 19 |
| CC(C)C[C@H](NC(=O)c1ccc(OCCN2CCOCC2)cc1)C(=O)N[C@H](/C=N/NC(=O)c1ccccc1)CCc1ccccc1 | 98 | 90 | 17 |
| O=[N+]([O-])c1c(O)nc2c(c1O)CCC2 | 97 | 1 | 9 |
| COc1cccc(C(=O)NC(C=Cc2ccccc2)c2cc(Cl)c3cccnc3c2O)c1 (configuration not stated) | 95 | 58 | 27 |
| CC(=O)Nc1ccc(S(=O)(=O)Nc2ccc(Nc3nc(C)cc(N4CCCCC4)n3)cc2)cc1 | 89 | 54 | 23 |
| COc1ccc(C(=O)CCC(=O)N(CCC2CCCN2C)Cc2ccc(-c3ccc(CNCCc4ccc(S(C)(=O)=O)cc4)cn3)cc2)cc1F.O=C(O)C(F)(F)F (configuration not stated) | 93 | 45 | 13 |
| C(=Cc1ccccc1)C=NN=c1cc[nH]c2ccccc12 | 100 | 100 | 24 |
| COc1cccc([C@@H](CC(=O)Nc2cc(C(F)(F)F)ccc2OC)Nc2ccc(C#N)c3ccccc23)c1 | 96 | 53 | 19 |
| Cc1cnc(Nc2cccnc2)nc1Nc1ccccc1C(=O)NC(C)C | 85 | 26 | 9 |
